# From PubChem BioAssay
# Compounds with a hit are over-represented: about 3.1% of the library has one in this group of screens.
# LGR2 antag: blocks bursicon-induced cAMP signaling via Drosophila LGR2; HEK293 LGR2, CRE-luciferase, bursicon-stimulated, 4 h; inhibition, % at 9.99 µM; hit rate 0.35% among 380,000;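 active means drop in luminescence signal, shown as inhibition above about 50% in the replicate tests, limit read from the data, passing the limit was not always enough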;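 further: agonist challenge used bursicon conditioned medium at about half maximal strength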
# TROY signal inh: blocks TROY-dependent signaling in reporter cells. Q293 LMP1-TROYcd NF-kB luciferase reporter, 4 h. inhibition, % at 10 µM. hit rate 0.98% among 360,000. AID 1347056;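 active means compounds whose plate-normalised and pattern-corrected inhibition of the luciferase reporter signal at the single screening dose is 50% or more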
# TWEAK-Fn14 inh: inhibitors of TWEAK-Fn14 interaction signaling; AID 1159606; inhibition, % at 10 µM; hit rate 2% among 360,000; TWEAK-stimulated Fn14 reporter cells, luciferase luminescence, 8 h; in the data active means inhibition above about 50%
# EWS-Fli block: EWS/Fli transcriptional activity inhibition. A673 NR0B1-luciferase reporter, viability-normalised. inhibition, % at 12.6 µM. hit rate 0.67% among 350,000. AID 651661;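 active means mean inhibition of at least 50% after viability correction, with every replicate also passing that limit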;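 further: firefly luciferase signal divided by Alamar Blue viability fluorescence both relative to DMSO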
# EBV LMP1 NFkB: Epstein-Barr LMP1 NF-kappaB reporter inhibition; inhibition, % at 12.5 µM; LMP1-induced NF-kappaB luciferase reporter cells, luminescence; hit rate 0.69% among 350,000; in the data active means inhibition above about 41%;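 further: 0% = neutral control wells and 100% = reference inhibitor control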
# PAX8 inh HTS: lowers PAX8-driven luciferase in RMG-I cells. RMG-I TPO-luciferase reporter, SteadyGlo, 24 h. AID 652154. hit rate 1.2% among 360,000. inhibition, % at 12.6 µM;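 active means mean replicate inhibition at least 60% with every replicate also reaching 60%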;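 further: luciferase light reporting Pax8 driven TPO promoter activity; plate controls were median of neutral control wells for no effect and mitoxantrone controls for full effect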
# * marks the source's active call; other numbers are inactive results; nt = no result given.
SMILES,LGR2 antag,TROY signal inh,TWEAK-Fn14 inh,EWS-Fli block,EBV LMP1 NFkB,PAX8 inh HTS
C/C=C/c1ccc([C@@H]2[C@@H](CO)N3CCCCN(C(=O)Cc4ccncc4)C[C@@H]23)cc1,2,nt,nt,2,nt,-1
CCOC(=O)[C@]12Cc3cc(Cl)ccc3[C@H]1N(CC(=O)OC)C(=O)c1ccccc12,nt,29,80*,nt,nt,nt
CN(C)C(=O)[C@@H]1[C@@H](CO)[C@@H]2Cn3c(cccc3=O)[C@H]1N2CC1CC1,-17,nt,nt,-4,nt,nt
COC(=O)[C@@H]1[C@@H](CO)[C@@H]2Cn3c(ccc(-c4ccccc4F)c3=O)[C@H]1N2Cc1ccccc1,-8,nt,nt,-1,nt,10
Cc1cccc(-n2c(/C=C/c3ccc([N+](=O)[O-])o3)nc3ccccc3c2=O)c1,32,-6,95*,38,84*,31
O=C(Cc1cccnc1)N1CCCCN2[C@@H](CO)[C@H](c3ccc(/C=C/c4ccccc4)cc3)[C@@H]2C1,3,nt,nt,-7,nt,-27
CN(C)C(=O)Oc1ccc(OCc2nc3ccccc3[nH]2)cc1,53*,24,68*,40,31,30
CC=Cc1ccc2n(c1=O)C[C@H]1[C@H](CO)[C@@H](C(=O)OC)[C@@H]2N1CC1CCCCC1 (mixture of isomers),-8,nt,nt,7,nt,12
COc1ccc(C#Cc2ccc([C@@H]3[C@@H](CO)N4CCCCN(C(=O)Cc5ccncc5)C[C@H]34)cc2)cc1,-1,nt,nt,nt,nt,-2
c1ccc(CCCN2CCN(CCOC(c3ccccc3)c3ccccc3)CC2)cc1,nt,8,-4,17,82*,22
Oc1ccc(Cl)c(Cl)c1,-1,-4,6,3,0,nt
CCC1C(c2cc(OC)c(OC)c(OC)c2)c2cc3c(cc2OC1N1CCCC1)OCO3 (centres undefined),11,30,11,56*,0,nt
Cc1ccc(NC(=O)c2ncn(CCCNCCN3CCOCC3)n2)cc1C,5,-1,70*,-2,-1,-15
C[C@H]1CCC/C=C/[C@@H]2C[C@H](O)C[C@H]2[C@@H](O)/C=C/C(=O)O1,28,-50,61*,73*,-49,119*
COC(=O)[C@H]1[C@H](CO)[C@H]2Cn3c(ccc(C4=CCCCC4)c3=O)[C@@H]1N2CCc1ccccc1,-7,nt,nt,1,nt,11
c1cnc(OCCN2CC2)cn1,nt,-7,-14,-5,-6,87*
O=C(Cc1ccccc1)N1CCCCN2[C@H](CO)[C@H](c3ccc(C#Cc4ccccc4)cc3)[C@@H]2C1,10,nt,nt,nt,nt,-15
CC1OC(OC2C(O)CC(OC3C(O)CC(OC4CCC5(C)C(CCC6C5CCC5(C)C(C7=CC(=O)OC7)C(O)CC65O)C4)OC3C)OC2C)CC(O)C1O (centres undefined),87*,48,81*,46,62*,-16
COc1ccc(C(c2nnnn2-c2c(C)cccc2C)N2CCC(n3c(=O)[nH]c4ccccc43)CC2)cc1 (centres undefined),26,14,10,13,nt,4
CN1CCN(C(=O)COc2ccc(-c3nc4ccccc4s3)cc2)CC1,nt,1,52*,nt,59*,nt
O=C1NC(=O)C(CCc2ccncc2)(CCc2ccncc2)C(=O)N1C1CCCCC1,-15,-1,3,6,-4,20
CC(=O)O[C@@]12CO[C@@H]1C[C@@H](O)[C@@]1(C)C(=O)[C@H](O)C3=C(C)[C@@H](OC(=O)[C@H](O)[C@@H](NC(=O)c4ccccc4)c4ccccc4)C[C@@](O)([C@@H](OC(=O)c4ccccc4)C12)C3(C)C (some centres undefined),nt,5,23,55*,23,nt
CC=Cc1ccc2n(c1=O)C[C@H]1[C@H](CO)[C@@H](C(=O)O)[C@@H]2N1S(=O)(=O)c1ccccc1C (mixture of isomers),3,nt,nt,-7,nt,-8
O=C1NC2C(O)C(O)C(O)C(O)C2c2cc3c(c(O)c21)OCO3 (centres undefined),103*,81*,99*,56*,92*,105*
COC(=O)[C@H]1[C@H](CO)[C@H]2Cn3c(ccc(C4=CCCCC4)c3=O)[C@@H]1N2Cc1ccccn1,8,nt,nt,5,nt,nt
SMILES,LGR2 antag,TROY signal inh,TWEAK-Fn14 inh,EWS-Fli block,EBV LMP1 NFkB,PAX8 inh HTS
N#Cc1cccc(-c2ccc([C@@H]3[C@H]4CN(C(=O)Cc5ccncc5)CCCCN4[C@H]3CO)cc2)c1,0,nt,nt,nt,nt,0
ClCCN(CCCl)c1ccc(-n2cnc3c(Cl)ncnc32)cc1,22,36,75*,55*,23,24
CCOC(=O)[C@]12Cc3cc(Cl)ccc3[C@H]1N(C)C(=O)c1ccccc12,21,10,1,-2,nt,14
CC(C)(C)n1cc(C(=O)c2ccccc2OCCCF)cn1,-9,0,10,0,-7,27
Oc1ccc2c3c1O[C@H]1c4[nH]c5c(c4CC4(O)C(C2)N(CC2CC2)CCC314)CC1(O)[C@H]2Cc3ccc(O)c4c3[C@@]1(CCN2CC1CC1)C5O4 (some centres undefined),11,nt,nt,-11,nt,nt
COC(=O)C[C@]1(C(=O)OC)CN(C#N)N(c2ccc(Cl)cc2)C12c1ccccc1-c1ccccc12,78*,89*,96*,nt,90*,109*
CCOc1ccc(N2C(=O)/C(=C/c3ccco3)C(=O)NC2=S)cc1,nt,-4,57*,nt,-3,nt
C[C@H]1CN([C@@H](C)CO)C(=O)CCCn2cc(nn2)CO[C@H]1CN(C)C(=O)Oc1ccc2ccccc2c1,2,nt,nt,0,nt,nt
Oc1cc(Cl)c(Cl)c(Cl)c1Cl,14,54*,15,1,6,-6
CCOc1ccc(-c2c(C)n(-c3ccc(OCC)cc3)c3[n+]2CCCCC3)cc1,47,57*,87*,49,35,87*
COc1ccc(-n2c(O)c(/C=C3\C=Nc4ccc(Br)cc43)c(=O)[nH]c2=O)c(OC)c1,27,-33,55*,17,-13,17
CCC(=O)N1[C@@H]2Cn3c(ccc(C4=CCCC4)c3=O)[C@H]1[C@@H](C(=O)OC)[C@@H]2CO,0,nt,nt,-4,nt,-6
Cc1ccc(OC(=O)N(C)C[C@@H]2OCc3ccccc3-c3c(n(C)c4ccccc34)C(=O)N([C@H](C)CO)C[C@@H]2C)cc1,-4,nt,nt,nt,nt,-19
CC1CN=C(Nc2cccc3ccccc23)S1 (centres undefined),nt,53*,44,nt,-14,nt
COC(=O)[C@]12OC[C@]34C([C@@H](O)[C@@H]1O)[C@]1(C)CC(=O)C(O)=C(C)[C@@H]1C[C@H]3OC(=O)[C@H](O)[C@@H]24 (some centres undefined),93*,79*,95*,-20,16,-2
CCOC(=O)c1c(N)n(CCN2CCCCC2)c2nc3ccccc3nc12,-10,3,-11,nt,-7,nt
COc1cccc(C(c2nnnn2Cc2ccccc2)N2CCC(n3c(=O)[nH]c4ccccc43)CC2)c1OC (centres undefined),19,30,39,10,nt,91*
CC(C)(C)n1cc(C(=O)c2ccc3ccccc3c2O)cn1,67*,83*,88*,-2,-26,-62
CCCCn1c(N)c(C(=O)NCCN2CCOCC2)c2nc3ccccc3nc21,nt,64*,3,nt,-5,nt
COC(=O)[C@@H]1[C@@H](C(=O)OC)C2(c3ccccc3-c3ccccc32)N(c2ccc(Cl)cc2)N1C#N,36,84*,26,nt,30,nt
CC1=CC(O)C(O)C2(C)C1CC1OC(=O)C(O)C3C(C)C(O)C4(O)OCC13C42 (centres undefined),nt,15,-3,nt,-4,nt
c1ccc(-c2[nH]c(-c3ccccc3)[n+](CC3CO3)c2-c2ccccc2)cc1 (centres undefined),39,41,80*,nt,3,4
O=C(Cc1ccccn1)N1CCCCN2[C@H](CO)[C@@H](c3ccc(Br)cc3)[C@@H]2C1,2,nt,nt,-8,nt,-26
COC(=O)[C@@H]1[C@@H](CO)[C@@H]2Cn3c(cccc3=O)[C@H]1N2C(=O)C1CC1,-14,nt,nt,4,nt,nt
